This is an account of results in PubChem BioAssay.

Structures are written as SMILES. Activity calls are given as the source filed them.

Experiment [1] concerns Plasmodium falciparum Sir2 (PF13_0152, Sir2A). The experiment is described as follows: Plasmodium falciparum Sir2A binding compounds – biochemical, small-molecule microarray, 635 nm fluorescence, primary screen (AID 1098).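 Note: score merges spot fluorescence intensity with its signal-to-noise ratio.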 The conditions noted are these: fluorescence 635 nm, higher = more signal.
The nature of experiment [2]: probe aDKK1 binding to arrayed compounds – biochemical, biotinylated probe, 635/667 nm fluorescence, primary screen (AID 1099).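 Note: score merges 667nm spot fluorescence with signal to noise across triplicate slides.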 To be noted: small-molecule microarray, higher = more signal.
Experiment [3] is described as follows: probe aCHRDL2 binding to arrayed compounds – biochemical, biotinylated probe, 635/667 nm fluorescence, primary screen (AID 1100). To be noted: small-molecule microarray, higher = more signal.
A short description of experiment [4]: change in splice reporter luminescence, either direction, cell-based, HEK293, spliceosome inhibition project, primary screen (AID 1101).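 Note: HEK293 cells carrying a splicing-competent luciferase reporter gene; test concentration not given here.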 The conditions noted are these: HEK293 splicing luciferase reporter, 24 h, higher = more signal, called active from +8 up or from −8 down. A general note: A reporter such as luciferase makes a cellular process visible.
The target of experiment [5] is Fibroblast growth factor 10 (Homo sapiens) (UniProt O15520). The experiment in a line: compounds binding fibroblast growth factor 10 – biochemical, small-molecule microarray, 635 nm fluorescence, primary screen (AID 1102). To be noted: FGF10 binding, fluorescence 635 nm, higher = more signal.
The test system of experiment [6] is glycogen synthase kinase-3 (GSK3A per assay name; protocol says GSK3B). The experiment in a line: compounds binding glycogen synthase kinase-3 – biochemical, small-molecule microarray, 635 nm fluorescence, GSK3A, primary screen (AID 1103). Note: the record names both GSK3A and GSK3B. To be noted: fluorescence 635 nm, higher = more signal.
In experiment [7] the target is Epidermal growth factor receptor (Homo sapiens) (UniProt P00533). The experiment in a line: compounds binding epidermal growth factor receptor – biochemical, small-molecule microarray, 635 nm fluorescence, primary screen (AID 1104).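 Note: score merges 667 nm emission intensity with spot signal to noise over triplicate slides.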 To be noted: EGFR binding, higher = more signal.
For experiment [8], the target named is Follistatin-related protein 3 (Homo sapiens) (UniProt O95633). The experiment is described as follows: compounds binding follistatin-related protein 3 – biochemical, small-molecule microarray, 635 nm fluorescence, primary screen (AID 1105).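 Note: score merges emission near 667 nm and signal to noise per printed spot across three slides.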 The conditions noted are these: FSTL3 binding, higher = more signal.
Experiment [9] concerns the target Dickkopf-related protein 1 (Homo sapiens) (UniProt O94907). The experiment in a line: small molecules binding DKK1 protein – biochemical, small-molecule microarray, 635 nm fluorescence scan, primary screen (AID 1106).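 Note: score merges emission near 667 nm with signal to noise over three replicate slides.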 To be noted: higher = more signal.
In experiment [10] the test system is Inhibin beta A chain (activin A). The experiment in a line: small molecules binding activin A – biochemical, small-molecule microarray, 635 nm fluorescence scan, primary screen (AID 1107).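 Note: mouse activin A protein probed at 4.33 µg/mL on printed slides; score merges bound-protein fluorescence near 667 nm with spot signal-to-noise.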 The conditions noted are these: INHBA, higher = more signal.
In experiment [11] the test system is Human papillomavirus type 1a protein E7 (residues 44-93). The experiment is described as follows: small molecules binding HPV E7 44-93 – biochemical, small-molecule microarray, residues 44-93, 635 nm fluorescence, primary screen (AID 1108).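 Note: E7 fragment applied at 1 µg/mL in TBST for 1 h at 4 C; score combines spot fluorescence with its signal to noise ratio.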 To be noted: fluorescence 635 nm, higher = more signal.
Experiment [12] is described as follows: hepatitis C replication reporter changes, two-sided – Huh7 cells, luciferase reporter, HCV replication inhibitor project, primary screen (AID 1109).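 Note: huh7 hepatoma cells harbouring a luciferase neomycin HCV replicon reporter; luciferase luminescence as measure of HCV replicon replication; test concentration not given here.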 To be noted: Huh7 HCV replicon luciferase reporter, 48 h; higher = more signal.
In experiment [13] the target is Left-right determination factor 2 (Homo sapiens) (UniProt O00292). The experiment is described as follows: small molecules binding LEFTY2 protein – biochemical, small-molecule microarray, 635 nm fluorescence scan, primary screen (AID 1110). The conditions noted are these: higher = more signal.
Experiment [14] has as its target Calmodulin-1 (Homo sapiens) (UniProt P0DP23). The experiment is described as follows: small molecules binding calmodulin-1 with EGTA – biochemical, small-molecule microarray, Cy5-labelled CALM1, profiling panel (AID 1111).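 Note: labelled calmodulin applied in Tris saline Tween buffer holding calcium plus EGTA and DTT.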 The conditions noted are these: Cy5-CALM1 binding fluorescence, higher = more signal.
For experiment [15] the target is unchanged. The experiment in a line: small molecules binding Ca-loaded calmodulin-1 – biochemical, small-molecule microarray, Cy5-labelled CALM1, plus calcium, artefact control for SMM control-protein annotation, profiling panel (AID 1112).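 Note: score merges spot fluorescence with signal to noise from triplicate slides.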 To be noted: Cy5-CALM1 binding fluorescence, higher = more signal.
A short description of experiment [16]: probe aWnt5a binding to arrayed compounds – biochemical, biotinylated probe, 635/667 nm fluorescence, primary screen (AID 1113).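 Note: score merges 667 nm fluorescence intensity with signal-to-noise per printed feature.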 The conditions noted are these: small-molecule microarray, higher = more signal.
A short description of experiment [17]: probe aShh binding to arrayed compounds – biochemical, biotinylated probe, 635/667 nm fluorescence, primary screen (AID 1114).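 Note: probe is biotin-labelled aShh protein from a stem cell growth factor screen; measures binding of labelled protein to compounds printed on the slide; score merges feature fluorescence at 667 nm with signal-to-noise.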 The conditions noted are these: small-molecule microarray, higher = more signal.
Experiment [18] can be described thus: probe aNog binding to arrayed compounds – biochemical, biotinylated probe, 635/667 nm fluorescence, primary screen (AID 1115).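 Note: probe is biotinylated aNog protein used at 0.15 µg/mL for 1 h at 4 C; z-score combines 667 nm fluorescence of each spot with its signal to noise.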 To be noted: small-molecule microarray, higher = more signal.
In experiment [19] the target is Torsin-1A-interacting protein 1 (Homo sapiens) (UniProt Q5JTV8). The experiment in a line: compound microarray binding of lysate hLAP1 – cell lysate, small-molecule microarray, COS7 lysate, 635/667 nm fluorescence, primary screen (AID 1116). To be noted: 635 nm fluorescence, higher = more signal.
Experiment [20] has as its target Alpha-bungarotoxin (Bungarus multicinctus) (UniProt P60615). The experiment is described as follows: compounds binding labelled alpha-BTX control protein – biochemical, small-molecule microarray, Alexa647 label, 635/667 nm fluorescence, artefact control for SMM control protein annotation, profiling panel (AID 1117). The conditions noted are these: alpha-BTX-A647 binding fluorescence, higher = more signal.

Chain of Left-right determination factor 2 (Homo sapiens) (O00292 whole entry, looked up): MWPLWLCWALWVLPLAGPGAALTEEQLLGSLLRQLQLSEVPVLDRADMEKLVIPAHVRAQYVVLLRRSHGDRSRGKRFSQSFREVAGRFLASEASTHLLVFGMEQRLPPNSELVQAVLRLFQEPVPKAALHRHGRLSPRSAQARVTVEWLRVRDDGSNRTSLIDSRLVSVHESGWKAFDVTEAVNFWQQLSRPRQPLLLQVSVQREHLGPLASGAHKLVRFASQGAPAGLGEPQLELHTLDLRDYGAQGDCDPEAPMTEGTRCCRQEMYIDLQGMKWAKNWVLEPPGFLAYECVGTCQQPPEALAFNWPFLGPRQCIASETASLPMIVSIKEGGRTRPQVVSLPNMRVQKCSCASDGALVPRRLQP
Chain of Fibroblast growth factor 10 (Homo sapiens) (O15520 whole entry, looked up): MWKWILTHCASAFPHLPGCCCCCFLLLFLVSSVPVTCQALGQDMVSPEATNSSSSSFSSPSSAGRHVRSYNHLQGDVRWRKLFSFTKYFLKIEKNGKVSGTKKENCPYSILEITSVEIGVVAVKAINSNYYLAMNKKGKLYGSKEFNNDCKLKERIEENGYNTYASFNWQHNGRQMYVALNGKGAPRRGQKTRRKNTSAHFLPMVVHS
Chain of Alpha-bungarotoxin (Bungarus multicinctus) (P60615 whole entry, looked up): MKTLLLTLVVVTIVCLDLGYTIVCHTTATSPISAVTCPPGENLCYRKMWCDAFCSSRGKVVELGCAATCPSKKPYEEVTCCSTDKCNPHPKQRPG
Chain of Dickkopf-related protein 1 (Homo sapiens) (O94907 whole entry, looked up): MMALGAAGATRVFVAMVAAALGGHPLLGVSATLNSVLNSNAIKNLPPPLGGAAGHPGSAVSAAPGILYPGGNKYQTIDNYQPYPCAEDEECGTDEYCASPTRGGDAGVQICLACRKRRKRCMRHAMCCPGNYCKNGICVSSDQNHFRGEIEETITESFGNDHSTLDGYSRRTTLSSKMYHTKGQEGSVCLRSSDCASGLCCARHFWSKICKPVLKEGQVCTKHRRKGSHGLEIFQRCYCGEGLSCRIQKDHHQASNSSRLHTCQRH
Chain of Epidermal growth factor receptor (Homo sapiens) (P00533 whole entry, looked up): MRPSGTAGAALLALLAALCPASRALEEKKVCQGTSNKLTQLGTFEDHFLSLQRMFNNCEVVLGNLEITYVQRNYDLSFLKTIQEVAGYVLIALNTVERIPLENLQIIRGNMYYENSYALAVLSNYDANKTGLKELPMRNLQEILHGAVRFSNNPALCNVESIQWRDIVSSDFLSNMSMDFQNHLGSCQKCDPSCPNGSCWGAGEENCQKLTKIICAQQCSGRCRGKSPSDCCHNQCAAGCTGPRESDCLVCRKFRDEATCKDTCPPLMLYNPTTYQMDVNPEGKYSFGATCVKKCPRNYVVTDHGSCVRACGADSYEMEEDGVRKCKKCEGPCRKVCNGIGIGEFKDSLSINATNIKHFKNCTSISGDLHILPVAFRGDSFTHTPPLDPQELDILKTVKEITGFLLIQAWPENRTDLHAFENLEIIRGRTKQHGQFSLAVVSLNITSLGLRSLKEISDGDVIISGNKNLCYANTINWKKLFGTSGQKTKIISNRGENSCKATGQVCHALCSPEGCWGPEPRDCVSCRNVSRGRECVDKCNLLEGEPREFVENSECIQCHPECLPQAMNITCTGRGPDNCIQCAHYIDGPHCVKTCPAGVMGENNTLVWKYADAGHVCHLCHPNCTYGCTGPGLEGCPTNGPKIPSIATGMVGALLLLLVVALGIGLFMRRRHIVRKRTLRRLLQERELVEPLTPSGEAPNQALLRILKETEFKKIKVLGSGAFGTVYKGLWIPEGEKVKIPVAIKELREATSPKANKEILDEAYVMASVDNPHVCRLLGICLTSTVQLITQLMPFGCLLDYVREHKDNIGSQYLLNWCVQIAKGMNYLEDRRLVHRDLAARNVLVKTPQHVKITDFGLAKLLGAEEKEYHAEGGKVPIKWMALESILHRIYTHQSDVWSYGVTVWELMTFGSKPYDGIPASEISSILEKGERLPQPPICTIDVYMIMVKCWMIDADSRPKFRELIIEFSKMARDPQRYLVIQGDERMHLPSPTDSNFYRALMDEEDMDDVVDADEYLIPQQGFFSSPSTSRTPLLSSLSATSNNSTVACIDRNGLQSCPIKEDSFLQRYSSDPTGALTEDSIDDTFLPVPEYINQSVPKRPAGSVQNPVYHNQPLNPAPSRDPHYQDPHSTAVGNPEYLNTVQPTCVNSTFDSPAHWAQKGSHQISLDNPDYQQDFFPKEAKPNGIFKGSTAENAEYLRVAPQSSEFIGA
Chain of Follistatin-related protein 3 (Homo sapiens) (O95633 whole entry, looked up): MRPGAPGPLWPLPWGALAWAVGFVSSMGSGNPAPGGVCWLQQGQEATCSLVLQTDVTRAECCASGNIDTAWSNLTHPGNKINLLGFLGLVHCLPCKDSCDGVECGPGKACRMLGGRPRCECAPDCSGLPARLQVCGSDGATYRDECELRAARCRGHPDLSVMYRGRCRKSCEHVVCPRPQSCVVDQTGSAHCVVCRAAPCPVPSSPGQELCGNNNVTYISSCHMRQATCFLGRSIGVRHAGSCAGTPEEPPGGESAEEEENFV
Chain of Torsin-1A-interacting protein 1 (Homo sapiens) (Q5JTV8 whole entry, looked up): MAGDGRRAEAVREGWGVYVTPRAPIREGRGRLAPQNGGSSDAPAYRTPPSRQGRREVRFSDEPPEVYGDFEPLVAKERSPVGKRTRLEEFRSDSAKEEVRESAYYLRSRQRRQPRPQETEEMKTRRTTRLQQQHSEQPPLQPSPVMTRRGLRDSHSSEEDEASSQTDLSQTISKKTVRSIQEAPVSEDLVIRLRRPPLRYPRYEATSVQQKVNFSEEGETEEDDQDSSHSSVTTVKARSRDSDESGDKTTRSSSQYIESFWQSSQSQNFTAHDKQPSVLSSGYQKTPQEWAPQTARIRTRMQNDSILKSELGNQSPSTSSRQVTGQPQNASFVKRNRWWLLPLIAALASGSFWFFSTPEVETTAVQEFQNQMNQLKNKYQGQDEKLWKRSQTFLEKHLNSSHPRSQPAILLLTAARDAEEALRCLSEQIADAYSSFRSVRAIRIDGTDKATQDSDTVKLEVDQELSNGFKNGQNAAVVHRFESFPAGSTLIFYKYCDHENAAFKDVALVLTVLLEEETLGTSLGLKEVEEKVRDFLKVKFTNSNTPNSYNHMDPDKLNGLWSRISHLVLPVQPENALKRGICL

For the compound `CC(=O)OC[C@H]1O[C@@H](ON=C[C@@H](C)[C@H](OCc2ccccc2)C(C)C)[C@H](OC(C)=O)[C@@H](OC(C)=O)[C@@H]1OC(C)=O`, the composite z-score was -0.0075 in [1]; 0.129 in experiment [2]; 0.169 in [3]; -0.167 in experiment [5]; 0.623 in experiment [6]; 0.338 in [7]. In addition, the composite z-score was -0.39 in experiment [8]; -1.22 in experiment [9]; -1.82 in experiment [10]; 0.162 in [11]; 0.619 in experiment [13]; 0.336 in [14]. Moreover, the composite z-score is -0.815 in [15]; -0.0754 in experiment [16]; -0.19 in experiment [17]; -0.144 in experiment [18]; -0.563 in experiment [19]; 0.226 in [20]. Besides, the z-score in experiment [4] was 0.14 (inactive); in experiment [12], -0.518.

For `CC(C)C[C@@H]1NC(=O)[C@H]2C[C@@H](C(=O)NCCCCCCN(C)C)[C@@H](c3cccc(OCCO)c3)N2C1=O`, the composite z-score turned out to be 1.5 in experiment [1]; 0.346 in experiment [2]; 0.124 in [3]; 1.01 in experiment [5]; 1.21 in experiment [6]; 0.317 in experiment [7]. Further, the composite z-score is 1.35 in experiment [8]; 1.74 in experiment [9]; 1.1 in [10]; 1.24 in [11]; 1.38 in experiment [13]; -2.44 in experiment [14]. Further, the composite z-score was -1.26 in [15]; -0.0792 in experiment [16]; 0.108 in experiment [17]; -0.216 in [18]; 2.04 in experiment [19]; 1.61 in [20]. For the same compound, the z-score was -0.152 (inactive) in experiment [4] and 0.35 in experiment [12].

Turning to `CO[C@@H]1COC(=O)CC=C[C@@H](C)[C@@H]2C=C[C@@H](O)[C@@H](COC(=O)CC=C[C@H]1C)O2`, the composite z-score was 0.661 in [1]; -0.325 in experiment [2]; -1.08 in experiment [3]; 0.954 in experiment [5]; 0.524 in experiment [6]; 0.935 in experiment [7]. Further, the composite z-score in experiment [8] is 1.48; in [9] it was 0.804; in experiment [10] it was 1.12; in experiment [11], -0.438; in [13], 1.12; in [14] it was -1.24. The composite z-score in experiment [15] is -2.11; in experiment [16], -0.252; in experiment [17] it was 0.0756; in experiment [18], -0.444; in [19], -0.208; in [20], -0.114. In addition, the z-score is -0.953 (inactive) in experiment [4] and 0.464 in [12].

Take `CCCCC(=C=CC[C@H](O)c1ccccc1OCCO)C[C@H](O)COCc1ccccc1`: the composite z-score was 1.45 in experiment [1]; -0.001 in experiment [2]; 0.309 in [3]; 0.0624 in experiment [5]; -0.285 in [6]; -0.792 in [7]. Also, the composite z-score in experiment [8] was -0.349; in experiment [9], -0.355; in [10], 0.778; in experiment [11] it was -0.156; in experiment [13], -0.233; in experiment [14], 1.22. In addition, the composite z-score was 0.768 in experiment [15]; -0.124 in experiment [16]; -0.138 in [17]; 0 in [18]; 1.65 in experiment [19]; 1.04 in experiment [20]. For the same compound, the z-score in experiment [4] is -0.139 (inactive); in experiment [12], -1.92.

Regarding `CCOC(=O)[C@H](CC(C)C)NC(=O)CCC1CC(OC(=O)NCc2cccc3ccccc23)CC2(CCCC(COC(=O)NCCc3ccccc3OC)O2)O1` (stereo not given in full), the composite z-score was 0.766 in [1]; -0.141 in experiment [2]; -0.39 in [3]; 1 in experiment [5]; 1.03 in experiment [6]; 0.387 in experiment [7]. Besides, the composite z-score came to 0.866 in experiment [8]; 0.555 in experiment [9]; 0.182 in [10]; 1.38 in experiment [11]; 0.488 in experiment [13]; 1.3 in experiment [14]. Besides, the composite z-score was 0.371 in [15]; -0.124 in experiment [16]; -0.214 in experiment [17]; -0.335 in experiment [18]; 0.607 in [19]; 0.588 in experiment [20]. The z-score is -0.139 (inactive) in [4] and -1.24 in experiment [12].

On to `CC(C)C[C@@H]1NC(=O)[C@H]2C[C@@H](C(=O)O)[C@@H](c3ccc(O)cc3)N2C1=O`, for which the composite z-score is 1.08 in [1]; 0.717 in experiment [2]; 0.171 in experiment [3]; 0.0112 in experiment [5]; 0.141 in [6]; -0.284 in [7]. Also, the composite z-score in experiment [8] was 0.0204; in experiment [9] it was 0.63; in experiment [10], 1.05; in experiment [11], 0.635; in [13] it was 0.0945; in experiment [14] it was -0.187. For the same compound, the composite z-score in experiment [15] is 0.131; in experiment [16], -0.0704; in [17], 0.0611; in experiment [18], -0.144; in [19] it was 0.588; in [20], 2.19. Further, the results for the z-score in experiment [4] and in experiment [12] were -0.0559 (inactive) and 3.51, respectively.
